In all, about 420,000 compounds went through this assay and about 50,000 (12%) were called active. Not shown: some 26% with an inconclusive outcome. The call rests on the fitted dose curve; in most records, active means well fitted inhibition curve with a large enough effect; inconclusive means small, poorly fitted or top-dose-only effect; inactive means flat fitted curve, though single readings scatter. What follows is part of a selection rich in actives, with near analogues and random picks from the rest.
Assay: qHTS for Inhibitors of human tyrosyl-DNA phosphodiesterase 1 (TDP1): qHTS in cells in presence of CPT; further: nearly all actives have a fitted effect of over 55% in size
Conditions: chicken DT40 Tdp1-/-;hTDP1 cells + 20 nM CPT, ATP luminescence, 48 h; series mostly up to 46.2 µM; activity change, negative = growth inhibition: at the top concentration
Procedure, shortened: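 Chicken DT40 Tdp1-/- cells complemented with human TDP1, 400 cells/well, exposed to compounds plus 20 nM camptothecin for at least 48 h at 37 C; viability read as ATP content by CellTiter-Glo luminescence.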
For `CC1(C)S[C@@H]2[C@H](N=CN3CCCCCC3)C(=O)N2[C@H]1C(=O)O`, the “activity change, negative = growth inhibition” value was -15.7% (inactive). For `CCOC(=O)c1c(/N=C/c2cc(C)ccc2O)sc2c1CCC2`, the “activity change, negative = growth inhibition” value was 11.4% (inactive). With `CC(=O)N1c2ccc(S(=O)(=O)N3CCCC(C(=O)Nc4cccc(Cl)c4)C3)cc2CC1C` (configuration not stated) the Potency was 16.4 µM (active). With `CCOc1ccc(-c2cc3nc(C4CCN(C(=O)OC(C)(C)C)CC4)c(C(=O)Nc4cccc(CC)c4)cn3n2)cc1` the Potency was 23.1 µM (active). In the case of `Cc1c(Br)cc(C(=O)N2CCCCCC2)c(C)c1C`, the “activity change, negative = growth inhibition” value is reported as -29.8% (inactive). In the case of `Cc1cccc(CCNC(=O)Cn2ncc3c([nH]c4ccc(C)cc43)c2=O)c1`, the “activity change, negative = growth inhibition” value is reported as 5.21% (inactive). In the case of `Cc1oc(-c2cccc(NC(=O)c3ccccc3)c2)nc1CNC(=O)c1cnc2ccccn2c1=O`, the “activity change, negative = growth inhibition” value is reported as 2.06% (inactive). For `Cc1c(Br)ccc(NC(=O)COc2ccccc2C(N)=O)c1C`, the “activity change, negative = growth inhibition” value was -28.1% (inactive). In the case of `CCC1CCCCN1S(=O)(=O)c1ccc(NC(=O)c2cc(=O)c3ccccc3o2)cc1` (configuration not stated), the Potency is reported as 3.26 µM (active). In the case of `ClC/C=C/C[n+]1ccccc1Cl`, the “activity change, negative = growth inhibition” value is reported as -26.5% (inactive). For `COc1ccc(-c2cnc3c(c2)C(=O)N([C@H](C)CO)C[C@@H](C)[C@H](CN(C)Cc2ccccc2)O3)cc1`, the Potency was 14.6 µM (active). In the case of `CC(C)=C1SC(N2CCN(c3ccc(C)c(Cl)c3)CC2)=NC1=O`, the “activity change, negative = growth inhibition” value is reported as -1.1% (inactive). With `C/C=C/C=C/C(=O)OCC(=O)Nc1ccc(Cl)cc1` the “activity change, negative = growth inhibition” value was -3.8% (inactive). In the case of `Cc1cccc(-n2ncc(C(=O)N3CCC(C)CC3)c2C2CCN(C(=O)OC(C)(C)C)CC2)c1`, the “activity change, negative = growth inhibition” value is reported as -7.73% (inactive). With `O=C(c1ccc(F)cc1)N1CCCC(C(=O)N2CCCCC2)C1` (configuration not stated) the “activity change, negative = growth inhibition” value was -8.79% (inactive). In the case of `COCCNc1cc(NCCOC)c([N+](=O)[O-])cc1[N+](=O)[O-]`, the “activity change, negative = growth inhibition” value is reported as 11.4% (inactive). In the case of `CC1CC1C(=O)OCC(=O)c1c(N)n(C)c(=O)n(C)c1=O` (configuration not stated), the “activity change, negative = growth inhibition” value is reported as -2.39% (inactive). In the case of `c1ccc(-c2cn3cccnc3n2)cc1`, the “activity change, negative = growth inhibition” value is reported as -0.0131% (inactive). For `O=C(Nc1ccc(NC(=O)c2cccs2)cc1)c1ccc2ccccc2c1`, the “activity change, negative = growth inhibition” value was -3.7% (inactive). For `O=C(CCNS(=O)(=O)c1ccc(Br)cc1)NCC1CCCO1` (configuration not stated), the “activity change, negative = growth inhibition” value was 1.23% (inactive). With `CCOC(=O)C1=CN(Cc2ccc(Br)cc2)S(=O)(=O)NC1C` (configuration not stated) the “activity change, negative = growth inhibition” value was -10.2% (inactive). In the case of `COc1ccc(C(=O)NC(=S)NNC(=O)c2c(-c3ccccc3)noc2C)cc1`, the “activity change, negative = growth inhibition” value is reported as -13.7% (inactive). For `COc1cc(OC)cc(-c2c(C#Cc3ccsc3)c3cc(-c4ccc(SC)cc4)ccc3n2C)c1`, the “activity change, negative = growth inhibition” value was -8.14% (inactive). In the case of `Cc1ccc(-c2noc(CCC(N)=O)n2)cc1`, the “activity change, negative = growth inhibition” value is reported as -5.46% (inactive). With `COc1ccc(/C=C/c2noc(-c3ccccc3OC(C)=O)n2)cc1` the “activity change, negative = growth inhibition” value was 0.465% (inactive). In the case of `Cc1ccc(C)c(OCCC(=O)OCC(=O)c2ccc3c(c2)NC(=O)CO3)c1`, the “activity change, negative = growth inhibition” value is reported as -8.45% (inactive). With `O=C(COc1coc(CN2CCN(c3ccccc3)CC2)cc1=O)N1CCc2ccccc21` the “activity change, negative = growth inhibition” value was -5.85% (inactive). For `Cc1ccc(S(=O)(=O)N(Cc2cc3ccccc3[nH]c2=O)CC2CCCO2)cc1` (configuration not stated), the “activity change, negative = growth inhibition” value was -17.1% (inactive). For `Cc1cccn2c(=O)c3cc(C(=O)NCCN4CCOCC4)c(=N)n(Cc4cccnc4)c3nc12`, the Potency was 13 µM (active). For `COc1ccc(Nc2ccc([N+](=O)[O-])cn2)cn1`, the “activity change, negative = growth inhibition” value was 2.83% (inactive). In the case of `COc1ccc(-n2nc(C(=O)NCC(=O)N3CCC(C(N)=O)CC3)c3ccccc3c2=O)cc1OC`, the “activity change, negative = growth inhibition” value is reported as -4.29% (inactive). For `CCOc1ccc(Nc2oc(/C=C/c3ccc(F)cc3)nc2C#N)cc1`, the “activity change, negative = growth inhibition” value was -22.1% (inactive). In the case of `CCn1nc(C)cc1C(=O)N1CCCC(C(=O)c2cccc(OC)c2)C1` (configuration not stated), the “activity change, negative = growth inhibition” value is reported as -26.5% (inactive). For `Cc1ccc(CC2C(=O)N(c3ccc(F)cc3)C(=O)C2C)cc1` (configuration not stated), the “activity change, negative = growth inhibition” value was 11.8% (inactive). With `COc1ccccc1N1CC(C(=O)Nc2ccc(S(=O)(=O)N3CCOCC3)cc2)CC1=O` (configuration not stated) the “activity change, negative = growth inhibition” value was -22% (inactive). In the case of `O=C(CN1C(=O)c2ccccc2S1(=O)=O)NC1CCCCC1`, the “activity change, negative = growth inhibition” value is reported as 1.06% (inactive). In the case of `COc1ccccc1NC(=O)C(C)OC(=O)CC1CCCC1` (configuration not stated), the “activity change, negative = growth inhibition” value is reported as 0.0071% (inactive). With `O=C1c2ccccc2C(=O)C1c1ccccc1F` the “activity change, negative = growth inhibition” value was 19% (inactive). In the case of `CCOC(=O)N1CCN(C(=O)C(C)NC(=O)c2ccco2)CC1` (configuration not stated), the “activity change, negative = growth inhibition” value is reported as -11.1% (inactive). With `Cn1nc(C(F)(F)F)c(C(=O)Nc2cccc(C(F)(F)F)c2)c1SCc1ccc(Cl)cc1` the Potency was 16.4 µM (active). In the case of `Cc1nn(Cc2ccccc2)c(C)c1C(=O)NCCN1C(=O)S/C(=C\c2ccc(F)cc2)C1=O`, the Potency is reported as 16.4 µM (active). In the case of `COc1cccc(NC(=O)C2CCN(c3cc(C)nc4c(-c5ccc(Cl)cc5)c(C)nn34)CC2)c1`, the “activity change, negative = growth inhibition” value is reported as -3.96% (inactive). In the case of `Cc1ccc(CCNC(=O)c2ccc3c(c2)nc2n3CCC(C)C2)cc1` (configuration not stated), the “activity change, negative = growth inhibition” value is reported as 10.9% (inactive). With `O=C(C1CCCO1)N1CCN(C(=O)C23CC4CC(CC(C4)C2)C3)CC1` (configuration not stated) the “activity change, negative = growth inhibition” value was -21.8% (inactive). For `COC(=O)c1ccc(NC(=O)CSc2nnc(CNc3ccc(OC)cc3)n2C)cc1`, the “activity change, negative = growth inhibition” value was 5.11% (inactive). With `CCN(CC(=O)NCc1cccs1)S(=O)(=O)c1ccc(NC(C)=O)cc1` the “activity change, negative = growth inhibition” value was -7.88% (inactive). With `Cc1cc(C)cc(NS(=O)(=O)c2cc3c(cc2C)NC(=O)CO3)c1` the Potency was 16.4 µM (active). For `COc1ccc(OCC(=O)Nc2ccc(NC(=O)c3ccco3)c(C)c2)cc1`, the “activity change, negative = growth inhibition” value was -2.05% (inactive). In the case of `COc1ccc(-c2nnc(SC(=O)N3c4ccccc4Sc4ccccc43)o2)cc1`, the Potency is reported as 8.2 µM (active). In the case of `Cc1cccc(N2CCN(C(c3ccccc3)c3nnnn3CC3CCCO3)CC2)c1C` (configuration not stated), the Potency is reported as 20.6 µM (active). With `O=C(N/N=C/c1ccccn1)c1ccc(S(=O)(=O)N2CCCCCC2)cc1` the “activity change, negative = growth inhibition” value was -12.5% (inactive). With `COc1cc(C(=S)NC2CCCCC2)ccc1O` the “activity change, negative = growth inhibition” value was -6.73% (inactive). With `COc1cc(Br)cc2cc(S(=O)(=O)c3ccccc3)c(=O)oc12` the “activity change, negative = growth inhibition” value was -17.1% (inactive). In the case of `CCCC(=O)NC(C)C(c1cccs1)N1CCN(c2ccccc2)CC1` (configuration not stated), the “activity change, negative = growth inhibition” value is reported as -14% (inactive). With `Cc1ccc(C(=O)c2ccc(N3CCN(C)CC3)c([N+](=O)[O-])c2)cc1` the Potency was 18.4 µM (active). In the case of `COc1ccc(S(=O)(=O)NCCc2c[nH]c3ccccc23)cc1OC`, the “activity change, negative = growth inhibition” value is reported as -12.3% (inactive). In the case of `CC(=O)c1ccc(Oc2cc(C)nc(-n3nc(C)cc3C)n2)cc1`, the Potency is reported as 0.731 µM (active). With `COc1ccc(-n2nc3c(c2NC(=O)c2ccc(N4C(=O)CCC4=O)cc2)CSC3)cc1` the “activity change, negative = growth inhibition” value was 25.1% (inactive). In the case of `O=C(COC(=O)c1ccc(O)cc1O)NNC(=O)c1cccs1`, the “activity change, negative = growth inhibition” value is reported as 2.24% (inactive). For `CCOC(=O)C1(CCOC)CCN(Cc2ccc(C(=O)OC)cc2)CC1`, the “activity change, negative = growth inhibition” value was 5.25% (inactive). With `O=C(CCc1nnc2ccc(NCc3ccccc3Cl)nn12)NCC1CCN(C2CCCC2)C1` (configuration not stated) the “activity change, negative = growth inhibition” value was 9.38% (inactive). With `O=C(Nc1ccc(Cl)cn1)c1ccccc1-c1ccccc1` the “activity change, negative = growth inhibition” value was -9.84% (inactive). In the case of `COc1cccc(CNc2nc(NCc3cccs3)nc3ccsc23)c1`, the Potency is reported as 23.1 µM (active). With `CCN(C(=O)COC(=O)CCC(=O)c1cccs1)C1CCCCC1` the “activity change, negative = growth inhibition” value was -12.4% (inactive). For `COC(=O)[C@@]1(Sc2ccc(C)cc2)CC(=O)N(c2cccc(SC)c2)[C@@H]1c1ccccc1`, the Potency was 18.4 µM (active). In the case of `CCOC(=O)C(C)n1cnc2scc(-c3ccc(C)c(C)c3)c2c1=O` (configuration not stated), the “activity change, negative = growth inhibition” value is reported as -0.242% (inactive). For `O=C(Nc1ccc(C(=O)O)cc1)/C(=C\c1ccccc1)NC(=O)c1ccc(Br)cc1`, the “activity change, negative = growth inhibition” value was -2.66% (inactive). In the case of `CC(Sc1nnc(CNC(=O)c2ccccc2F)n1C)C(=O)Nc1nccs1` (configuration not stated), the “activity change, negative = growth inhibition” value is reported as -16.6% (inactive). With `Cc1nnc(N/N=C/c2ccccn2)[nH]c1=O` the Potency was 4.61 µM (active). In the case of `Cc1cc(C)n(S(=O)(=O)c2cccc([N+](=O)[O-])c2)n1`, the “activity change, negative = growth inhibition” value is reported as -8.29% (inactive). For `Oc1ccc(N=Cc2c(O)ccc3ccccc23)cc1`, the “activity change, negative = growth inhibition” value was -23.8% (inactive). For `CCCC(=O)Nc1cc2nn(-c3ccccc3)nc2cc1C`, the “activity change, negative = growth inhibition” value was -1.95% (inactive).

Source: PubChem BioAssay AID686979 (National Center for Advancing Translational Sciences (NCATS), 2013)
On the % scale 0 is the no-effect control and ±100 the full control effect; potency means the concentration at half of the fitted maximal effect.
